Data published in PubChem BioAssay (NCATS).
Results filed as inconclusive are left out. Activity calls are given as the source filed them. The call rests on the fitted dose curve; in most records, active means well fitted curve in either direction with a large enough effect (not every such curve was filed as active); inconclusive means small, poorly fitted or top-dose-only effect, or another doubt; inactive means flat fitted curve, though single readings scatter.

Assay: AP1 Signaling Pathway (AID 357);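 further: ME-180 reporter cells stimulated with EGF at its EC50 level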
Conditions: ME-180 (cervical carcinoma) AP-1-bla reporter, EGF-induced, beta-lactamase ratio, 5 h; at 17.2 µM (top of the series) unless noted
Procedure, shortened: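 Beta-lactamase reporter under AP-1 response element, ME-180 background. Stimulus: EC50 EGF. Compound exposure 5 h, 37 °C. Detection: CCF4, 2.5 h RT, 460/530 nm. Values: AC50 from titration.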
On the % scale 0 is the no-effect control and ±100 the full control effect.

Activity change, negative = inhibition, inactive:
COc1ccccc1-c1nnc2sc(COc3ccccc3)nn12 -9.17%
CN1C(=O)N(c2ccccc2)C(Nc2nncs2)C1(C)C (stereo not given) 2.23%
COc1ccccc1-c1cc(-c2cc(Cl)ccc2O)n[nH]1 5.68%
CN1CCC2(CC1)C1CN(C)CC=C1C(C#N)=C(N)C2(C#N)C#N (stereo not given) 6.27%
COc1ccc2c(c1)[nH]c1c(=O)n(CC3CCCO3)cnc12 (stereo not given) -4.81%
COCCN(C(=O)Nc1ccccc1)c1ccccc1C -9.46%
OCCOCCNc1ncnc2c1cnn2-c1ccc(Cl)cc1 9.08%
O=C1C=C(O)CC(c2ccco2)C1 (stereo not given) 10.5%
O=C(NC1(C(F)(F)F)C(=O)Nc2c1c(=O)[nH]c(=O)n2-c1ccccc1)c1cccnc1 (stereo not given) -3.2%
COc1ccc(NC(=O)C2CSC3c4ccccc4C(=O)N23)cc1 (stereo not given) -4.43%
CN(C)CCNc1nc(-c2ccco2)c2c(c1C#N)CC(C)(C)OC2 9.95%
C/C(=N\O)C(=O)NCCCn1ccnc1 16.3%
Cc1nnc2n(Cc3ccccc3)c(=O)c3c4c(sc3n12)CN(Cc1ccccc1)CC4 3.27%
CCC(C)Nc1nc(OC)nc(N(C)C#N)n1 (stereo not given) 12.2%
O=C(Nn1cnnc1)C(c1ccccc1)c1ccccc1 13.7%
CCCCCOc1ccccc1C(=O)NCC(=O)O 1.59%
COc1ccccc1Cn1c2nc3ccccc3nc2c2c(=O)n(CC(C)C)cnc21 -14.3%
CSc1nc(N)nc(SCC(=O)OC(C)C)c1C#N -15.6%
CC(=O)c1cc(C#N)c(SCC(=O)C(C)(C)C)nc1C -4.83%
O=C(O)CC(C(=O)N(c1ccccc1)c1ccccc1)N1CCOCC1 (stereo not given) -5.33%
O=C(NCCOCCOCCNC(=O)c1cccnc1)c1cccnc1 -1.69%
COc1cccc(N2C(=O)C(O)=C(C(C)=O)C2c2ccc(OC)c(OC)c2)c1 (stereo not given) -12.6%
CCCCCCn1c(C(C)O)nc2ccccc21 (stereo not given) 0.304%
Cc1cc(/C(O)=C2\C(=O)C(=O)N(CCN(C)C)C2c2ccncc2)ccc1OCc1ccccc1 (stereo not given) -14.5%
COc1ccc(C2CC(c3ccc(C)cc3)Nc3nc(N)nn32)cc1 (stereo not given) -10.4%
CCCC1Cc2c(sc3ncnc(N)c23)CO1 (stereo not given) -16.4%
Cc1occc(=O)c1OC(=O)Nc1ccccc1 9.9%
COC(=O)C(C)Sc1nc2c(c(=O)n(C)c(=O)n2C)n1CCC(C)C (stereo not given) -4.73%
CC(=O)[C@H]1[C@@H]2C(=O)N(c3cccc(Cl)c3)C(=O)[C@@H]2[C@H]2c3ccccc3C=CN21 -11%
Cc1cc(=O)[nH]c(COc2ccccc2)n1 3.59%
CC(C)=CCC(C)(C)CNC(=O)NC1CCCCC1 -8.2%
COc1ccc2c(c1)C1(C)CC(C)(C)N2C(=O)N1c1ccccc1 (stereo not given) -24.6%
COc1cccc(N2CCN(C3CC(=O)N(c4cccc(Cl)c4)C3=O)CC2)c1 (stereo not given) -3.08%
COc1ccc(OC)c(C2/C(=C(/O)c3ccc(C)cc3)C(=O)C(=O)N2Cc2ccco2)c1 (stereo not given) -0.882%
CC(C)CC(=O)Nc1ncnc2c1C(=O)CC(C)(C)C2 1.69%
CSc1nc2sc3c(c2c2nnnn12)CC(C)(C)OC3 -8.22%
Cc1ccc2[nH]c3c(c2c1)CN(C(=O)CN1CCN(c2ccccn2)CC1)CC3 -13.5%
COc1ccccc1N1CCN(C2CCN(C(=O)c3cccs3)CC2)CC1 4.38%
COc1cc(-c2nn3c(-c4ccco4)nnc3s2)cc(OC)c1OC -2.59%
OCCN=C(c1ccccc1)C12CN3CN(CN(C3)C1)C2 6.77%

Assay: NFAT Signaling Pathway (AID 444);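 further: carbachol stimulus at about its EC50 of 1 µM final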
Conditions: Jurkat NFAT-bla M1, carbachol, beta-lactamase ratio, 5 h; at 17.2 µM (top of the series) unless noted
Procedure, shortened: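 Jurkat cells carrying an NFAT-driven β-lactamase reporter and co-transfected muscarinic M1 receptor were treated with compound plus carbachol (1 uM final, an EC50 level) for 5 h at 37 °C. CCF4 loading followed for 1 h at RT; 460/530 nm ratio gave %activity.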

Activity change, negative = inhibition, inactive:
COc1ccccc1-c1nnc2sc(COc3ccccc3)nn12 13.4%
CN1C(=O)N(c2ccccc2)C(Nc2nncs2)C1(C)C (stereo not given) -8.24%
COc1ccccc1-c1cc(-c2cc(Cl)ccc2O)n[nH]1 2.8%
CN1CCC2(CC1)C1CN(C)CC=C1C(C#N)=C(N)C2(C#N)C#N (stereo not given) 13.7%
COc1ccc2c(c1)[nH]c1c(=O)n(CC3CCCO3)cnc12 (stereo not given) 16.4%
COCCN(C(=O)Nc1ccccc1)c1ccccc1C -0.712%
OCCOCCNc1ncnc2c1cnn2-c1ccc(Cl)cc1 0.366%
O=C1C=C(O)CC(c2ccco2)C1 (stereo not given) -7.18%
O=C(NC1(C(F)(F)F)C(=O)Nc2c1c(=O)[nH]c(=O)n2-c1ccccc1)c1cccnc1 (stereo not given) 8.45%
COc1ccc(NC(=O)C2CSC3c4ccccc4C(=O)N23)cc1 (stereo not given) -13%
CN(C)CCNc1nc(-c2ccco2)c2c(c1C#N)CC(C)(C)OC2 -23%
C/C(=N\O)C(=O)NCCCn1ccnc1 1.22%
Cc1nnc2n(Cc3ccccc3)c(=O)c3c4c(sc3n12)CN(Cc1ccccc1)CC4 -8.71%
CCC(C)Nc1nc(OC)nc(N(C)C#N)n1 (stereo not given) 12.5%
O=C(Nn1cnnc1)C(c1ccccc1)c1ccccc1 -6.95%
CCCCCOc1ccccc1C(=O)NCC(=O)O 0.449%
COc1ccccc1Cn1c2nc3ccccc3nc2c2c(=O)n(CC(C)C)cnc21 4.7%
CSc1nc(N)nc(SCC(=O)OC(C)C)c1C#N 6.28%
CC(=O)c1cc(C#N)c(SCC(=O)C(C)(C)C)nc1C -23.2%
O=C(O)CC(C(=O)N(c1ccccc1)c1ccccc1)N1CCOCC1 (stereo not given) -0.593%
O=C(NCCOCCOCCNC(=O)c1cccnc1)c1cccnc1 -1.99%
COc1cccc(N2C(=O)C(O)=C(C(C)=O)C2c2ccc(OC)c(OC)c2)c1 (stereo not given) 9.05%
CCCCCCn1c(C(C)O)nc2ccccc21 (stereo not given) 5.62%
Cc1cc(/C(O)=C2\C(=O)C(=O)N(CCN(C)C)C2c2ccncc2)ccc1OCc1ccccc1 (stereo not given) 17.3%
COc1ccc(C2CC(c3ccc(C)cc3)Nc3nc(N)nn32)cc1 (stereo not given) 11.6%
CCCC1Cc2c(sc3ncnc(N)c23)CO1 (stereo not given) -5.16%
Cc1occc(=O)c1OC(=O)Nc1ccccc1 1.25%
COC(=O)C(C)Sc1nc2c(c(=O)n(C)c(=O)n2C)n1CCC(C)C (stereo not given) 7.85%
CC(=O)[C@H]1[C@@H]2C(=O)N(c3cccc(Cl)c3)C(=O)[C@@H]2[C@H]2c3ccccc3C=CN21 -7.09%
Cc1cc(=O)[nH]c(COc2ccccc2)n1 -7.86%
CC(C)=CCC(C)(C)CNC(=O)NC1CCCCC1 19%
COc1ccc2c(c1)C1(C)CC(C)(C)N2C(=O)N1c1ccccc1 (stereo not given) 24.8%
COc1cccc(N2CCN(C3CC(=O)N(c4cccc(Cl)c4)C3=O)CC2)c1 (stereo not given) 12.6%
COc1ccc(OC)c(C2/C(=C(/O)c3ccc(C)cc3)C(=O)C(=O)N2Cc2ccco2)c1 (stereo not given) -17.7%
CC(C)CC(=O)Nc1ncnc2c1C(=O)CC(C)(C)C2 -2.65%
CSc1nc2sc3c(c2c2nnnn12)CC(C)(C)OC3 -19.6%
Cc1ccc2[nH]c3c(c2c1)CN(C(=O)CN1CCN(c2ccccn2)CC1)CC3 22.4%
COc1ccccc1N1CCN(C2CCN(C(=O)c3cccs3)CC2)CC1 -21.8%
COc1cc(-c2nn3c(-c4ccco4)nnc3s2)cc(OC)c1OC -0.323%
OCCN=C(c1ccccc1)C12CN3CN(CN(C3)C1)C2 -21.4%
